Screens: PubChem, several laboratories
14-3-3 Bad PPI: disrupts binding of bovine 14-3-3 zeta to phospho-Bad peptide; P63103; TR-FRET 14-3-3zeta/Dy647-pBad peptide displacement, 1 h; inhibition, % at 21.7 µM; 0.71% of 220,000 active;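 active = inhibition above about 70%, limit read from the data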;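 note: 0% = full 14-3-3 plus peptide FRET controls and 100% = background without 14-3-3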
Target sequence (P63103 whole entry, looked up): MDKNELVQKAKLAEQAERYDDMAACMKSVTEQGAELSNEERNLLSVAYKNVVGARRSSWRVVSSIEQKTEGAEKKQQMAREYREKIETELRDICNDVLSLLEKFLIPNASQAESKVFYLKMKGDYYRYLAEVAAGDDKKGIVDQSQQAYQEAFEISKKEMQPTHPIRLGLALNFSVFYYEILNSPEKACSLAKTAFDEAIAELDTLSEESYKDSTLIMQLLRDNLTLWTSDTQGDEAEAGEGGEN
NCF1 inh: blocks human p47phox regulatory protein of NADPH oxidases; P14598; p47phox/p22phox peptide binding, fluorescence polarization, 2 h; inhibition, % at 24.7 µM; 0.53% of 220,000 active; AID 1274;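 note: 0% = p47phox with labelled peptide and 100% = labelled peptide alone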
Target sequence (P14598 whole entry, looked up): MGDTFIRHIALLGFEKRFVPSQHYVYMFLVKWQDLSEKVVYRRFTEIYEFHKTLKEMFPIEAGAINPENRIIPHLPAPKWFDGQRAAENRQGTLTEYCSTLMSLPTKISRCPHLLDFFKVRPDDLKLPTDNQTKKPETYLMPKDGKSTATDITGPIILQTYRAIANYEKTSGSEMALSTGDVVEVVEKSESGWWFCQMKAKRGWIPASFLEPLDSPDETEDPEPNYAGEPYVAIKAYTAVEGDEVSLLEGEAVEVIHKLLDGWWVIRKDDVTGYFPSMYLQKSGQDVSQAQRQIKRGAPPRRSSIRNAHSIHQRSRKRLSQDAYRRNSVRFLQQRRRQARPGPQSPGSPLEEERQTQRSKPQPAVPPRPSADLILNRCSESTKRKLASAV
Mcl1-Bid inh: disrupts binding of human Mcl-1 to Bid peptide. Q07820. TR-FRET Mcl-1/Bid-Dy647 peptide binding, 1536-well. inhibition, % at 21.7 µM. 0.97% of 220,000 active;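 active = compounds that cut the binding signal by more than half at the single screening dose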;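 note: His-tagged Mcl-1 with europium anti-His antibody binding Bid BH3 peptide; 0% = Mcl-1 plus peptide wells and 100% = peptide-only wells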
Bim-Mcl-1: disrupts Bim peptide binding to human Mcl-1; inhibition, % at 10 µM; 0.1% of 190,000 active; Q07820; AID 1009; Bead-based flow cytometry, Bim peptide-Mcl-1 binding; in the data active = inhibition above about 40%;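 note: 0% = no compound tracer wells and 100% = peptide blocker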
eIF4E 4G PPI: blocks eIF4E binding to eIF4G. P63073+Q04637. TR-FRET eIF4E-eIF4GI(517-606) binding, 2 h. inhibition, % at 21.7 µM. 0.37% of 220,000 active;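 note: 0% = full FRET control wells and 100% = background wells lacking eIF4GI fragment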
Mcl1 Noxa PPI: disrupts binding of human Mcl-1 to Noxa peptide; TR-FRET Mcl-1/Noxa peptide binding, 2 h; inhibition, % at 21.7 µM; 1.5% of 220,000 active;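 active = compounds that cut the protein-peptide binding signal by more than 50% relative to plate controls in a single-dose test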;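 note: His-tagged Mcl-1 with rhodamine Noxa BH3 peptide and terbium anti-His antibody; 0% = Mcl-1 plus Noxa peptide wells and 100% = peptide-only wells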
* = called active by the depositor; . = no result given; [ ] = remark or other dose. Shown are actives, neighbours in structure and some others; about 3.4% of the full set was active somewhere.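 Rule for the calls, unless noted: active = inhibition above about 30% (limit read from the data); inactive = the rest.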

SMILES | 14-3-3 Bad PPI | NCF1 inh | Mcl1-Bid inh | Bim-Mcl-1 | eIF4E 4G PPI | Mcl1 Noxa PPI
O=C(Nc1cccc(-c2csc(-c3ccccc3)n2)c1)c1cccs1 | -2 | -20 | 96* | 1 | -7 | -8
CCCN(CCC)CCNC(=O)C1CC(=O)N(c2ccc(OC)cc2)C1c1ccc(OC)cc1 (stereo not given) | -1 | -12 | 60* | 0 | -2 | 10
Cc1ccc(S(=O)(=O)Nc2c(C)n(C)n(-c3ccccc3)c2=O)cc1C(=O)OCC(=O)N1CCCC(C)C1 (stereo not given) | -8 | 4 | -37 | 0 | -5 | 0
Cc1ccc(Cn2cc(SCC(N)=O)c3ccccc32)cc1 | -6 | 37* | -14 | 0 | -2 | 8
Cc1ccc(CSc2nnc([C@@H]3CCCN3)o2)cc1 | 8 | 3 | 63* | -1 | 4 | 50
O=C(N/N=C/c1cc(Cl)ccc1O)c1ccc(Br)cc1 | 21 | -21 | -25 | 2 | 19 | 63*
Nc1nc(-c2ccc(C(=O)O)cc2)cs1 | -6 | -1 | -8 | 0 | 1 | 8
Cc1cccc(N2CCN(C(=O)Cc3ccc(Br)cc3)CC2)c1C | -3 | -24 | 61* | -5 | -3 | 42
Cc1ccc(NS(=O)(=O)c2cccc(C(=O)O)c2)cc1S(=O)(=O)N1CCCCC1 | -3 | 4 | -40 | 12 | -3 | 72*
O=c1/c(=C\c2cc([N+](=O)[O-])cc([N+](=O)[O-])c2O)sc2nc3ccccc3n12 | 75* | -76 | 91* | -1 | 30* | 105*
CCNc1ccc2noc3c2c1C(=O)c1ccccc1-3 | -14 | -279 | 88* | 2 | 7 | -239
O=C(O)C1CCN(c2ccc(Cl)nn2)CC1 | -9 | -6 | -4 | 1 | 2 | -4
O=C(CSc1nnc(NC2CCCCC2)s1)Nc1ccc2c(c1)C(=O)c1ccccc1C2=O | -18 | -16 | -12 | 5 | -1 | 47
O=C(CCc1ccccc1)Nc1ccc(N2CCOCC2)c(Cl)c1 | -4 | -2 | -11 | 1 | -3 | -2
Cc1ccccc1Nc1scc(-c2ccc(Cl)cc2)[n+]1-c1ccccc1C | 1 | -1 | -19 | -4 | 1 | 15
Cc1ccc2c(c1)C(=O)c1c(C(=O)O)cccc1-2 | -15 | -2 | 0 | -1 | -1 | 13
CCc1nc2ccccc2c(C(=O)OCC(=O)NC(=O)c2cccn2C)c1C | -3 | -26 | -30 | . | 2 | 1
CC[n+]1cc(-c2ccccc2)nc(N2CCOCC2)n1 | 82*[fluorescence artefact?] | 39* | -34 | 0 | 30 | 20
CC(=O)c1ccc(S(=O)(=O)Nc2ccc(-c3ccc4nnc(C)n4n3)cc2)cc1 | -7 | 4 | -3 | 2 | -1 | 55*
CCc1ccc(NC(=O)C2CCCN2S(=O)(=O)c2ccc3c(c2)n(C)c(=O)c(=O)n3C)cc1 (stereo not given) | 2 | 1 | -20 | . | 4 | -17
COCCn1c(-c2ccc(F)cc2)nc2oc3cc(OC)ccc3c(=O)c2c1=O | 29 | -6 | 38 | . | 10 | -23
COc1ccc(CC(=O)NNS(=O)(=O)c2ccccc2)cc1OC | 6 | -15 | -21 | 3 | 3 | 16
COc1cccc(OC)c1OCCCN1CCOCC1 | 45 | -9 | 35 | 2 | 0 | 29
CC(C)CN(C(=O)COC(=O)c1c(Cl)ccc(Cl)c1Cl)C1CCS(=O)(=O)C1 (stereo not given) | -7 | -10 | -17 | 6 | 2 | 0
Cn1ccnc1C(O)c1ccccc1 (stereo not given) | -2 | 1 | -9 | 0 | -1 | -3
SMILES | 14-3-3 Bad PPI | NCF1 inh | Mcl1-Bid inh | Bim-Mcl-1 | eIF4E 4G PPI | Mcl1 Noxa PPI
Oc1nc(Nc2ccc(F)cc2)sc1/C=C1\C=Nc2ccccc21 | 7 | -84 | 32 | . | -6 | 102*
Cc1ccc(NC(=O)C(=O)NCc2ccc(/C=C(/C#N)C(=O)NCc3cccnc3)o2)cc1C | 1 | -14 | 95* | -1 | -5 | 17
CCN(CC)c1ccc(NC(=O)C2CC3CCC2C3)cc1 (stereo not given) | 12 | -14 | 9 | 0 | 0 | 67*
C=CCn1c(SCC(=O)c2ccc(O)c(O)c2)nnc1-c1cccnc1 | 41 | 3 | -36 | . | 9 | 58*
CCOC(=O)C1=C(O)c2ccccc2C(=O)/C1=C\c1ccc(CC)cc1 | 0 | 56* | 52* | 0 | 6 | 85*
Cc1cccc2cc(CNCc3ccccc3)c(Cl)nc12 | -11 | 8 | -13 | -3 | 0 | -11
CCOc1ccc(NC(=O)c2ccc(F)c(S(=O)(=O)N3CCN(c4ccccn4)CC3)c2)cc1 | 75* | -5 | -16 | 0 | 2 | 14
COC(=O)c1ccc(NC(=O)c2ccccc2N(C)S(=O)(=O)c2ccccc2)cc1 | -7 | -6 | 98* | -1 | -11 | 1
C=CCn1c(SCC(=O)c2ccc(O)c(O)c2)nnc1-c1ccccc1OC | -13 | -6 | -58 | -2 | 0 | 19
COc1ccc(N2Cc3cccc(C(=O)O)c3C2=O)cc1 | 5 | -12 | -21 | 0 | 11 | 79*
CC1CN(CCOc2ccc(Cl)cc2Cl)CC(C)O1 (stereo not given) | 32 | -10 | 26 | -5 | -2 | 24
COC(=O)COc1ccc(-n2cnnn2)cc1 | 0 | -1 | -24 | 0 | 0 | -4
CN(C)c1nc(-c2cccs2)cc(C(F)(F)F)c1C#N | 3 | 58* | 6 | . | 2 | 11
COc1cc(/C=C2\C(=O)N(c3ccc(NC(C)=O)cc3)N=C2c2ccccc2)ccc1O | -3 | -37 | -16 | -1 | -1 | 58*
COc1ccc2c(c1)Cc1sc(NC(=O)c3ccccc3)nc1-2 | -6 | -3 | -9 | 1 | -2 | 11
O=C1NC(=S)S/C1=C\c1ccc(SCc2ccco2)o1 | 47 | -80 | 62* | -2 | 22 | 98*
Cc1ccc(NC(=O)NC(=O)CN2C(=O)NC3(CCCCCCC3)C2=O)c(C)c1 | 71* | -16 | 1 | 0 | 0 | 1
Cc1cc(SCC(=O)N/N=C/c2ccc(O)c(O)c2O)c(C)cc1Br | 2 | -29 | 18 | -2 | 15 | 84*
CCOc1ccccc1OCCn1nnc2ccccc21 | 82* | -5 | -4 | 0 | 9 | -21
NCC12CC3CC(C1)CC(c1ccc(Cl)cc1)(C3)C2 | 5 | -21 | -17 | 1 | 3 | 0
CC(C)(C)NC(=O)c1sccc1C(=O)O | 77* | -14 | 90* | 0 | 4 | 54*
O=C1C2C3C=CC(C2C(=O)N1c1ccc(O)cc1)C1C2C(=O)N(c4ccc(O)cc4)C(=O)C2C31 (stereo not given) | 0 | 34* | -80 | . | -4 | 7
O=C(CCN1C(=O)c2ccccc2C1=O)C1=NN[C@@H]2C(=O)N(c3ccc4c(c3)OCCO4)C(=O)[C@H]12 | 0 | -10 | -27 | . | 0 | -7
O=C(CCc1ccccc1)Nc1ccc(N2CCOCC2)cc1 | -13 | 1 | -13 | -4 | 1 | 53*
NC(=O)COC(=O)c1cc(-c2ccco2)nc2ccccc12 | 2 | -3 | 9 | . | 5 | 61*
